This excerpt belongs to a sample that is enriched for hits.
ER stress death – protection against thapsigargin ER stress killing – CSM14.1 cells, ATP luminescence, primary screen; CSM14.1 thapsigargin ER stress survival; relative survival (cellular ATP), % at 15 µg/mL (by protocol); 0.33% of 48,000 active; AID 1010, 2008;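 active means survival measured by cellular ATP above 50% at 15 µg/ml in the first screen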;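 further: cell death triggered by about 15 µM thapsigargin; ATP read 24 h after thapsigargin was added; plate controls were thapsigargin with DMSO for no effect and DMSO without thapsigargin for full effect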
The depositor's hits bear a star.

SMILES	ER stress death
COc1ccc(C2CC(=O)C3=C(C2)Nc2ccccc2NC3c2ccccc2Br)cc1 (stereo not given)	7.6
COc1ccc2c(c1C)CCC/C2=N\OC(=O)c1cc(OC)c(OC)c(OC)c1	12.4
COc1ccc(C2=CC(=O)CC(c3ccccc3)C2)cc1 (stereo not given)	-1.4
CC(C)(C)C1CCc2c(sc(NC(=O)c3ccccc3)c2C(N)=O)C1 (stereo not given)	-1.4
COc1ccc(CN2CCN(C(=O)c3ccc(F)cc3)CC2)cc1OCc1ccccc1	53.2*
CCOc1ccccc1C1Nc2ccccc2NC2=C1C(=O)CC(c1ccc(OC)cc1)C2 (stereo not given)	18.8
FC(F)(F)c1ccc2nnc(-c3cc(Br)ccc3OCc3ccccc3)n2c1	1.7
Cc1ccc(N(Cc2ccc(C(=O)N/N=C/c3cc(Br)c(C)o3)cc2)S(C)(=O)=O)cc1C	80.3*
O=C(O)c1nn(-c2ccccc2)c(=O)c2ccccc12	-4.4
CC1(C)CC(=O)C2=C(C1)Nc1ccccc1NC2c1ccc(-c2ccccc2)cc1 (stereo not given)	121.1*
Cc1cc(C)n(C(=O)COc2ccc(Br)cc2)n1	8.2
CCN(CC)C(=O)c1ccc(CN(c2ccc(OC)cc2)S(=O)(=O)c2ccccc2)cc1	124.3*
COc1ccc(C2CC(=O)C3=C(C2)Nc2ccccc2NC3c2ccc3c(c2)OCO3)cc1 (stereo not given)	5.1
CC(C)CCNC1=CC(=O)CC(c2ccccc2)C1 (stereo not given)	-0.7
COc1ccc(N(Cc2ccc(C(=O)NC3CCCC3)cc2)S(=O)(=O)c2ccccc2)cc1	1.5
COC(=O)C1=C(C)NC2=C(C(=O)CC(c3ccccc3)C2)C1c1ccc(Cl)cc1 (stereo not given)	0.0
CCOc1ccc(C(=O)Nc2cccc(NC(=O)c3ccc(F)cc3)c2)cc1	-0.2
O=C1NC(=S)N/C1=C/c1ccc(-c2cc([N+](=O)[O-])ccc2Cl)o1	4.8
COc1ccc(N2C(=O)C(Cl)=C(Nc3ccc(C)c(Cl)c3)C2=O)cc1	3.2
O=C(/C=C/c1ccc2c(c1)OCO2)c1ccc(Br)cc1	3.6
CCCOC(=O)C1=C(C)NC2=C(C(=O)CC(c3ccc(OC)cc3)C2)C1c1ccc(OCc2ccccc2)c(OC)c1 (stereo not given)	6.3
CCOc1ccc(Nc2nc(-c3c(C)nc4sccn34)cs2)cc1	93.2*
COc1ccc(C(=O)Nc2ccc(OC(F)(F)F)cc2)cc1OC	-3.3
CC1(C)CC(=NNC(=O)c2ccc(Br)o2)CC(C)(C)N1	8.2
COc1ccc(N(CC(=O)Nc2ccccc2Br)S(C)(=O)=O)cc1	-5.8
SMILES	ER stress death
CCN(CC)c1ccc(Nc2nc(-c3c(C)nc4sccn34)cs2)cc1	23.9
O=C1CC(c2ccc(Cl)cc2)CC2=C1C(c1ccccc1[N+](=O)[O-])Nc1ccccc1N2 (stereo not given)	26.5
CC(=O)NNC(=O)c1ccccc1[N+](=O)[O-]	0.1
CCOc1ccccc1NC(=O)c1ccc(N(C)C)cc1	7.4
O=C(Nc1ccc(NC(=O)c2ccccc2[N+](=O)[O-])cc1)c1ccccc1	-3.4
O=C1CC(c2ccccc2)CC2=C1C(c1ccc(-c3ccccc3)cc1)Nc1ccccc1N2 (stereo not given)	7.9
COc1ccc(CN2CCN(C(=O)c3ccc([N+](=O)[O-])cc3)CC2)cc1OCc1ccccc1	72.4*
COC(=O)c1ccc(C2Nc3ccccc3NC3=C2C(=O)CC(C)(C)C3)cc1 (stereo not given)	6.7
O=S(=O)(c1ccc(Br)c2ccccc12)N1CCCc2ccccc21	5.6
COc1ccc(C2CC(=O)C3=C(C2)Nc2ccccc2NC3c2cc(C)ccc2C)cc1 (stereo not given)	115.7*
O=C(Nc1cc(C(F)(F)F)cc(C(F)(F)F)c1)c1cc2ccccc2o1	-2.2
NC(=O)c1ccccc1N=Cc1cccc([N+](=O)[O-])c1	1.2
CCOC(=O)c1c(C)nc(C)c(C(=O)OCC)c1-c1cccc(NC(=O)c2ccc(F)cc2)c1	115.2*
COc1cccc(C2=NN(C(=O)c3ccc(C(C)(C)C)cc3)C(O)(C(F)(F)F)C2)c1 (stereo not given)	1.3
N#C/C(=C\Nc1ccccc1)c1nc(-c2cc3cc(Br)ccc3oc2=O)cs1	19.5
O=C(NCc1ccncc1)C(=O)Nc1nccs1	8.0
Cc1cc(NC(=O)c2ccc(-c3ccc(Br)cc3)o2)ccc1NC(=O)c1ccco1	-8.4
COC(=O)/C(=C\C=C\N(C)c1ccccc1)C(C)=O	-5.0
Cc1cc(C)c(OCCCCn2ccnc2)c(C)c1	-4.5
Cc1ccc(C2Nc3ccccc3NC3=C2C(=O)CC(c2ccccc2)C3)cc1 (stereo not given)	49.0
CCCCOC(=O)c1ccc(NC(=O)C(C)(C)C)cc1	-3.5
CCOC(=O)c1c(C)nc(C)c(C(=O)OCC)c1-c1ccccc1	3.5
O=C1CC(c2ccc(Cl)cc2)CC2=C1C(c1cc3c(cc1[N+](=O)[O-])OCO3)Nc1ccccc1N2 (stereo not given)	83.8*
COc1ccc(-c2nc3cc(NC(=O)COc4ccc5ccccc5c4)ccc3o2)cc1OC	3.4
CN(C)c1ccc(/C=C/C(=O)c2ccc(Br)cc2)o1	56.0*
SMILES	ER stress death
CCn1c2ccccc2c2nnc(N/N=C/c3ccccc3O)nc21	1.5
O=C1NN(c2ccccc2)C(=O)/C1=C/c1ccc(-c2ccccc2Cl)o1	-1.9
CC1(C)CC(=O)C2=C(C1)Nc1ccccc1NC2c1cccc(F)c1 (stereo not given)	-0.4
CSc1ccc(C2Nc3ccccc3NC3=C2C(=O)CC(C)(C)C3)cc1 (stereo not given)	11.2
COc1cc(CN2CCN(C(=O)c3ccc([N+](=O)[O-])cc3)CC2)cc(OC)c1OC	9.1
Cc1cc(Cl)cc(C)c1OCCCCCCn1ccnc1	54.7*
COc1ccc(C2Nc3ccccc3NC3=C2C(=O)CC(C)(C)C3)cc1COc1ccc(F)cc1 (stereo not given)	60.9*
CC(C)N(C(=O)c1ccc(Cl)cc1Cl)C(C)C	-2.3
Clc1ccc(C2=NN(c3ccccc3)CC2)cc1	7.1
O=C(NCc1ccncc1)C(=O)Nc1nc(C23CC4CC(CC(C4)C2)C3)cs1	88.4*
CC(C)(C)c1ccc(C(=O)N2N=C(c3ccc([N+](=O)[O-])cc3)CC2(O)C(F)(F)F)cc1 (stereo not given)	12.2
COc1cc(NC(=O)c2ccc(-c3ccc(Cl)cc3)o2)ccc1NC(=O)c1ccco1	-1.0
COc1ccc(C2CC(=O)C3=C(C2)Nc2ccccc2NC3c2cc3c(cc2Cl)OCO3)cc1 (stereo not given)	6.9
CCOc1ccc(-c2cc(C)n3nc(C(=O)Nc4cccc(O)c4)cc3n2)cc1	13.7
O=C(Nc1ccc2oc(-c3ccccc3)nc2c1)c1ccc(Br)o1	-5.0
COc1cccc(/C=C2\SC(=S)N(NC(=O)c3ccccc3Br)C2=O)c1	9.5
O=C1CC(c2ccccc2)CC2=C1C(c1ccc(Cl)c([N+](=O)[O-])c1)Nc1ccccc1N2 (stereo not given)	99.6*
Cc1ccc(N2NC(=O)/C(=C/c3ccc(-c4ccc(S(N)(=O)=O)cc4)o3)C2=O)cc1	1.0
CCC(C)NC(=O)c1ccc(CN(c2ccc(C)c(C)c2)S(C)(=O)=O)cc1 (stereo not given)	-0.5
O=C(Nc1cccc(Cl)c1)c1ccccc1C(F)(F)F	-0.4
O=C1C=C(NCCc2c[nH]c3ccccc23)CC(c2ccccc2)C1 (stereo not given)	53.5*

Compound activity as filed in PubChem.
